Reference: PubChem BioAssay

Each compound was assayed on Lefty1 (assay: Lefty1 protein binding to printed compounds – biochemical, small-molecule microarray, 635/667 nm fluorescence, primary screen (AID 1139)). Conditions: fluorescence 635/667, higher = more signal.
COC(=O)C[C@H]1O[C@@H](CCc2ccccc2)[C@@H](C)[C@@H]1[Si](C)(C)c1ccc(OC)cc1 showed a composite z-score of -0.105. Work on CC(=CC1CCCCC1)[C@@H](NC(=O)c1cccnc1)c1ccc(-c2ccccc2)cc1 yielded a composite z-score of -0.496. Compound [N-]=[N+]=Nc1ccccc1C[C@]1(C(=O)NCC(O)CO)N=C(c2ccc(OCCCO)cc2)O[C@H]1c1ccccc1 (stereo partly drawn) has a composite z-score of -0.492. COCC(=C=CC[C@H](O)c1cccc(OCCO)c1)CCO showed a composite z-score of 1.48. With COC(=O)[C@H](Cc1ccccc1)N[C@H](/C=C/C1CC1)[C@@H](O)Cc1ccccc1 the composite z-score was -0.0264. Compound C=CCOC(=O)[C@H]1[C@@H]2C(=O)O[C@@H](c3ccccc3)[C@@H](c3ccccc3)N2[C@@H](c2ccc(OCCOC(=O)[C@@H]3C[C@@H]4C(=O)N5CCC[C@H]5C(=O)N4[C@@H]3c3cccc(OCCO)c3)cc2)[C@]12C(=O)Nc1ccc(I)cc12 has a composite z-score of 1.38. COCC(=C=CC[C@@H](O)c1ccc(OCCO)cc1)C[C@@H](O)c1ccccn1 gave a composite z-score of 0.517. Compound COc1ccc([Si](C)(C)[C@@H]2[C@@H](CCO)O[C@]3(C(=O)N(Cc4cccc(N5CCOC5=O)c4)c4ccccc43)[C@H]2C)cc1 has a composite z-score of 0.26. For [N-]=[N+]=Nc1ccccc1[C@H]1OC(c2ccc(OCCCO)cc2)=N[C@@]1(Cc1ccccc1)C(=O)N1CCOCC1, the composite z-score was 0.511. In the case of CN1C(=O)C2C=CC(C(O)C=Cc3ccc([N+](=O)[O-])cc3)N(Nc3ccccc3)C2C1=O (stereo not drawn), the composite z-score is reported as 0.637. C#CCOc1ccc(C[C@@H](C(=O)OC)N(CC#C)[C@@H](/C=C/C2CC2)[C@H](O)Cc2ccccc2)cc1 was tested, and the composite z-score was 0.22. With O=C(NCc1ccccc1)[C@@H]1c2ccccc2C(=O)N(C2Cc3ccccc3C2)[C@H]1c1ccc(CO)cc1 the composite z-score was 0.459. COC(=O)c1c2oc(c1C(=O)OC)C(=O)NC1(CCCCC1)c1cn(nn1)C[C@H](Cc1ccccc1)NC(=O)N[C@H](CO)CC2 gave a composite z-score of 0.609. Compound CCCCCCc1nc(-c2ccc(-c3ccc(Cl)c(Cl)c3)o2)cc2c1[Si](C(C)C)(C(C)C)O[C@H]2c1ccccc1 has a composite z-score of 0.0259. Compound COCCOC(=O)N1C(=O)[C@@]2(c3cc(C#CC4(O)CCCCCC4)ccc31)[C@H](C(=O)Nc1nc3ccccc3s1)[C@H]1C(=O)O[C@H](c3ccccc3)[C@H](c3ccccc3)N1[C@@H]2c1ccc(OCCO)cc1 has a composite z-score of 1.22. With COC(=O)[C@@]1(Cc2ccc(OC)cc2)[C@H]2c3cc(C(=O)N4CCCC4)n(CCCNc4ncc(C(F)(F)F)cc4Cl)c3C[C@H]2CN1C(=O)c1ccccc1 the composite z-score was 0.337. With COC(=O)[C@@]1(Cc2ccc(OC)cc2)[C@H]2c3cc(C(=O)N4CCCC4)n(CCc4ccc(O)c(O)c4)c3C[C@H]2CN1C(=O)c1ccccc1 the composite z-score was -0.958. For Cc1c(NC(=O)/C(C#N)=C/c2cccc([N+](=O)[O-])c2)c(=O)n(-c2ccccc2)n1C, the composite z-score was 0.931. C[N+](C)(C)CCCC[C@@H]1NC(=O)[C@@H]2C[C@H](C(=O)NCCCCCCNC(=O)CS)[C@H](c3ccc(O)cc3)N2C1=O showed a composite z-score of -0.237. Work on COC(=O)[C@@]1(Cc2ccccc2)[C@H]2c3cc(C(=O)N4CCCC4)n(Cc4ccc(O)c(OC)c4)c3C[C@H]2CN1C(=O)c1ccccc1 yielded a composite z-score of -0.0456. With O=C1O[C@@H](c2ccccc2)[C@@H](c2ccccc2)N2[C@@H](c3ccccc3OCCO)[C@]3(C(=O)Nc4ccccc43)[C@@H](C(=O)O)[C@H]12 the composite z-score was -0.474. With CCCNC(=O)[C@@H]1c2ccccc2C(=O)N(Cc2ccccc2OC)[C@H]1c1ccc(CO)cc1 the composite z-score was 0.482. With CC[C@@H]1C=C(C(=O)O)[C@H](c2ccc(C)cc2)N1S(=O)(=O)c1ccc(C)cc1 the composite z-score was 0.285. In the case of O=C1O[C@H](c2ccccc2)[C@H](c2ccccc2)N2[C@H]1[C@@H](C(=O)NC[C@H](O)c1ccccc1)[C@]1(C(=O)Nc3ccccc31)[C@H]2c1ccc(O)cc1, the composite z-score is reported as 0.947. Cc1ccc(S[C@]2(C(=O)NCC(C)C)CC(=O)N(Cc3cc(C(F)(F)F)cc(C(F)(F)F)c3)[C@@H]2c2ccc(CO)cc2)cc1 gave a composite z-score of -0.866. COCCOC(=O)N1C(=O)[C@@]2(c3cc(C#CC4=CCCCC4)ccc31)[C@H](c1ccc(OCCO)cc1)N1[C@H](c3ccccc3)[C@H](c3ccccc3)OC(=O)[C@H]1[C@@H]2C(=O)N1CCc2cc(OC)c(OC)cc2C1 showed a composite z-score of 1.11. COc1ccccc1CN1C(=O)c2ccccc2[C@@H](C(=O)NCc2ccccc2)[C@@H]1c1ccc(CO)cc1 gave a composite z-score of 0.423. COCCOC(=O)N1C(=O)[C@@]2(c3ccccc31)[C@H](C(N)=O)[C@H]1C(=O)O[C@H](c3ccccc3)[C@H](c3ccccc3)N1[C@@H]2c1ccc(O)cc1 gave a composite z-score of 0.429.
